In PubChem BioAssay (NCI) one finds growth data, which are given here for 7 compounds.

About 83,000 compounds went through this panel and 20% of them were active in at least one assay; those are over-represented in the sample as a whole.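 96-well plates, one dose, 48 hours. Percent growth reported; active if below 10.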 A number with no mark means an inactive call. The source made the active and inactive calls.

Holding throughout (test): NCI-60 one-dose screen, 48 h (100 = growth as untreated, 0 = no growth, -100 = all killed)
What all share (settings): 10 µM unless noted

For assay [1], the system named is NCI-H23 lung.
Assay [2] concerns NCI-H226 lung.
Assay [3] has as its system NCI-H322M lung.
The test system of assay [4] is HOP-62 NSCLC.
The subject of assay [5] is NCI-H460 lung.
Assay [6] relates to HOP-92 NSCLC.
In assay [7] the test system is NCI-H522 lung.
In assay [8] the test system is A549/ATCC NSCLC.
Assay [9] relates to 786-0 renal.
For assay [10], the system named is COLO 205 colon.
For assay [11], the system named is DU-145 prostate.
Assay [12] deals with K-562 leukemia.
The test system of assay [13] is MALME-3M melanoma.
Assay [14] has as its system MDA-MB-231 breast.
Assay [15] deals with RXF 393 renal.
The subject of assay [16] is SF-268 CNS.
In assay [17] the test system is SF-295 CNS.
Assay [18] concerns SF-539 CNS.
Assay [19] deals with UACC-257 melanoma.
In assay [20] the test system is M14 melanoma.

Consider `CN1C/C=C\CCOc2cccc(c2)-c2ccnc(n2)Nc2cccc(c2)C1`, for which the growth in assay [1] was -56.6% (active); in assay [2], -33.7% (active); in assay [3], -17.7% (active); in [4], -44.5% (active); in [5], -73.6% (active); in assay [6], -15.5% (active). The growth in [7] is -70.1% (active); in [8], -50.1% (active); in [9], -85.9% (active); in assay [10], -81.6% (active); in [11], 5.04% (active); in assay [12], -18.5% (active). Further, the growth was -79.4% (active) in [13]; -38.6% (active) in assay [14]; -86.1% (active) in [15]; -50.8% (active) in assay [16]; -86.3% (active) in [17]; -91.8% (active) in assay [18]. Also, the growth was -73.7% (active) in [19] and -78.4% (active) in [20].

Take `C[C@@]1(C(=O)Nc2ccc(F)nc2)CCCN1c1nc(Nc2cc(C3CC3)[nH]n2)c2cccn2n1`: the growth in assay [1] was 20.5%; in assay [2] it was 30.1%; in assay [3], 15.3%; in [4], 11.3%; in assay [5], 14.5%; in assay [6], -45.5% (active). Further, the growth in assay [7] was 40.9%; in assay [8] it was 21.9%; in assay [9], 5.48% (active); in assay [10], -49.3% (active); in assay [11] it was 38.9%; in assay [12], 27.3%. The growth in assay [13] was 55.3%; in assay [14] it was 20.7%; in assay [15], -45.9% (active); in assay [16], 15.5%; in assay [17], -13.2% (active); in assay [18], 16.3%. In addition, the growth was 22.1% in assay [19] and 21.6% in assay [20].

Consider `COC(=O)[C@H](C)NC(=O)[C@@H](OC)[C@@H]1Cc2cc3cc(OC4CC(OC5CC(O)C(O)C(C)O5)C(O)C(C)O4)c(C)c(O)c3c(O)c2C(=O)[C@H]1OC1CC(OC2CC(OC3CC(C)(O)C(O)C(C)O3)C(O)C(C)O2)C(O)C(C)O1` (stereo not given in full), for which the growth in [1] is -31.1% (active); in assay [2], -21.5% (active); in assay [3] it was 11.4%; in assay [4], 13%; in assay [5] it was 7.28% (active); in [6], 3.12% (active). Besides, the growth in assay [7] is -26% (active); in assay [8], 7.05% (active); in assay [9] it was -4.86% (active); in assay [10], -20.5% (active); in [11], 13.2%; in assay [12], 7.1% (active). In addition, the growth was -49.3% (active) in assay [13]; 18.4% in assay [14]; -70.3% (active) in [15]; 14.1% in assay [16]; 3.96% (active) in assay [17]; -33.2% (active) in assay [18]. Besides, the values for the growth in assay [19] and in [20] were -0.386% (active) and -23.9% (active), respectively.

In the case of `C=CCN(/C=C1/C(=O)O[C@H](COC)[C@@]2(C)C1=C(O)C(=O)C1=C2[C@H](OC(C)=O)C[C@]2(C)C(=O)CC[C@@H]12)CC=C`, the growth was 36.7% in assay [1]; 24% in [2]; -15.1% (active) in assay [3]; 16.5% in assay [4]; 11.2% in assay [5]; -3.58% (active) in assay [6]. In addition, the growth was 13.5% in [7]; 4.59% (active) in assay [8]; 4.54% (active) in assay [9]; 17.7% in assay [10]; 26.6% in assay [11]; 40.9% in [12]. Also, the growth is -1.8% (active) in assay [13]; 42% in assay [14]; -41.1% (active) in assay [15]; 29.9% in assay [16]; 5.72% (active) in assay [17]; -19.1% (active) in assay [18]. The figures for the growth in assay [19] and in [20] were 15.8% and 28.2%, respectively.

Take `CC[C@@H]1C(=O)N(C)c2cnc(Nc3ccc(C(=O)NC4CCN(C)CC4)cc3OC)nc2N1C1CCCC1`: the growth in [1] is 8.04% (active); in assay [2], 52.6%; in assay [3], 24.9%; in [4], -20.1% (active); in assay [5], 8.51% (active); in assay [6], 7.59% (active). In addition, the growth in assay [7] was -14.4% (active); in [8], 3.29% (active); in assay [9], 8.26% (active); in [10] it was -54% (active); in assay [11] it was 9.68% (active); in assay [12], 0.167% (active). The growth in assay [13] is -15.9% (active); in [14] it was 17%; in assay [15], -3.01% (active); in assay [16] it was 15.5%; in assay [17], 11%; in assay [18], -82.4% (active). The results for the growth in assay [19] and in assay [20] were -9.29% (active) and -25.9% (active), respectively.

On to `CC(C)(C)c1cnc(CSc2cnc(NC(=O)C3CCNCC3)s2)o1`, for which the growth was -22.2% (active) in [1]; 3.09% (active) in assay [2]; 5.62% (active) in [3]; -16.2% (active) in assay [4]; 2.67% (active) in assay [5]; -8.65% (active) in [6]. The growth in assay [7] is -24.8% (active); in [8], 1.61% (active); in assay [9] it was 12%; in [10], -45.3% (active); in assay [11], 7.26% (active); in [12], 4.07% (active). Besides, the growth in [13] was -41.1% (active); in assay [14], 6.82% (active); in assay [15], -51.5% (active); in assay [16] it was 12%; in assay [17], 11.6%; in assay [18] it was -33.1% (active). Moreover, the growth in assay [19] is -25.5% (active); in [20] it was -58.6% (active).

For `CNC(=O)c1cccc2cc(Oc3ccnc4cc(OCC5(N)CC5)c(OC)cc34)ccc12`, the growth is 63.9% in assay [1]; 47.1% in assay [2]; 74.3% in assay [3]; 51.7% in assay [4]; 56% in assay [5]; 64.6% in assay [6]. Besides, the growth was 46.3% in assay [7]; 57.4% in assay [8]; 76.8% in [9]; 58% in assay [10]; 77.7% in assay [11]; 19.5% in [12]. Moreover, the growth in [13] was 74.3%; in assay [14] it was 60.8%; in assay [15] it was 39.8%; in assay [16] it was 52.4%; in assay [17], 58.4%; in [18], 12.6%. For the same compound, the growth in assay [19] is 90.2%; in assay [20], 56.1%.
